Shiga inhibitor – blocks Shiga toxin action in Vero cells. inhibition, % at 38.7 µM. Vero cells, Shiga toxin protein synthesis inhibition reporter. 9.2% of 290,000 active. AID 2315; in the data active = inhibition mostly above about 28%, no sharp cut-off; inactive = mostly below about 43%; also: 0% is about no effect
Cycloheximide cs – counter-screen for Shiga toxin inhibitors: cycloheximide protein synthesis inhibition; cell reporter, cycloheximide protein synthesis inhibition counterscreen; max response, %; 12% of 300,000 active; in the data active = max response mostly above about 13%, no sharp cut-off; inactive = mostly below about 14%; also: read at 38.3 µM for the half of the compounds with a filed dose; 0% is about no effect
Pf growth 96h – P. falciparum growth inhibition at 96 hour, primary screen for plastid delayed-death inhibitors. Potency, µM (doses to about 28.7 µM), for the others: at the highest dose activity change, negative = inhibition, most hits filed as inhibitors. P. falciparum luciferase reporter growth, 96 h. AID 504834. 6.9% of 320,000 active; also: potency is read from the fitted curve at half-maximal effect; % is scaled to controls: 0 for no effect and ±100 for the full control effect
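Two parasite generations (96 h, 37 C, 5% CO2) of compound exposure in infected erythrocytes (0.05% parasitemia, 2% hematocrit). Luciferase-reporter P. falciparum; decreased luminescence indicates inhibited growth, aimed at apicoplast-acting delayed death.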
FBPA Giardia inh – blocks Giardia fructose-bisphosphate aldolase activity; purified Giardia FBPA; Potency, µM (titrated, usually from 59.6 µM), inactives show at the highest dose activity, negative = inhibition, actives largely listed as inhibitors; 0.71% of 290,000 active; AID 2451; also: potency is read from the fitted curve at half-maximal effect; % is scaled to controls: 0 for no effect and ±100 for the full control effect; nearly all actives have a fitted effect of over 55% in size
Target sequence (A8B2U2 whole entry, looked up): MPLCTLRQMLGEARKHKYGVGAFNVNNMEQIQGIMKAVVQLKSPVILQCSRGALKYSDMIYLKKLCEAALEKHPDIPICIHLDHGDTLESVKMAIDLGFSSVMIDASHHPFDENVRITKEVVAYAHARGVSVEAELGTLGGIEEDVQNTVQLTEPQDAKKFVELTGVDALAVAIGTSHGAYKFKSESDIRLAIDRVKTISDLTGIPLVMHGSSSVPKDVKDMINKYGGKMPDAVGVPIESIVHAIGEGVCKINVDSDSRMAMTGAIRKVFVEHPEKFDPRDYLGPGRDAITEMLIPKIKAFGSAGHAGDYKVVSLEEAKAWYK
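40 nM FBPA preincubated 10 min at RT with compound (up to 57.5 uM final), then substrate plus GAPDH/TPI/NAD/arsenate coupling and diaphorase/resazurin added. Fluorescence read after 20 min at RT, 525/598 nm.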
Pf growth 48h – P. falciparum growth inhibition at 48 hours (one generation); P. falciparum luciferase growth in erythrocytes, 48 h; Potency, µM (series often up to 28.7 µM), inactives show at the top dose activity change, negative = inhibition, most hits filed as inhibitors; 5.9% of 310,000 active; AID 504832; also: potency is read from the fitted curve at half-maximal effect; % is scaled to controls: 0 for no effect and ±100 for the full control effect
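Read-out is firefly luciferase luminescence from an integrated reporter in P. falciparum, so falling signal marks reduced parasite growth. Infected erythrocytes were at 2% hematocrit and 0.1% parasitemia (final) in Albumax-supplemented RPMI 1640.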
NS1 function inh – blocks influenza NS1 protein function; AID 2326; 0.4% of 270,000 active; Potency, µM (highest dose often 46.1 µM), for the others: at the highest dose activity, positive = more growth; calls by dose curve; also: potency is read from the fitted curve at half-maximal effect; actives are rising curves; nearly all actives have a fitted effect of over 50% in size
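Compounds were scored for reversing the slow growth caused by influenza A NS1 in S. cerevisiae, measured by optical density at 600 nm. Assay medium contained 2% galactose at pH 6.0; NS1-free yeast of the same strain were the positive control.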
* hit, by the source's call; u = inconclusive; x = no result given; [ ] = dose if it differs, or a comment. Shown are actives, neighbours in structure and some others; about 21% of the full set was active somewhere. Unless noted, calls follow the shape of the dose curve; as a rule, active = well fitted curve in the direction sought with a large enough effect; inconclusive = small, poorly fitted or top-dose-only effect, or another doubt; inactive = no such curve, though single readings can be large; an effect the other way counts as inactive or inconclusive.

SMILES | Shiga inhibitor | Cycloheximide cs | Pf growth 96h | FBPA Giardia inh | Pf growth 48h | NS1 function inh
CC(C)c1ccc(NC(=O)CCc2ccccc2)cc1 | 135.5* | 55.8* | -5.3% | 1.3% | 105.0% | -41.7%
CC(Sc1nc2ccccc2c(=O)n1CCc1ccc(S(N)(=O)=O)cc1)C(=O)NC(N)=O (stereo unspecified) | 2.0 | -8.6 | -4.2% | -14.8% | u | 12.8%
C/C(=N\NC(=O)C(O)c1ccccc1)c1ccc(Cl)cc1 (stereo unspecified) | 16.1 | 7.4 | 4.15µM* | 9.6% | -19.0% | 6.3%
Cc1cc(NCCN2CCOCC2)c2ccc3ccccc3c2n1 | 84.4* | 23.0* | 1.9% | 1.3% | u | -1.2%
C[N+](C)(N)CCC[N+](C)(C)N | x | x | x | x | x | -1.8%
CCN(CC)S(=O)(=O)c1ccc2c(c1)nc(SCC(N)=O)n2-c1ccc(OC)cc1 | -9.0 | -0.3 | u | -3.3% | x | 0.8%
CCOC(=O)NN=C1CCC(c2ccccc2)CC1 (stereo unspecified) | 10.1 | 9.8* | u | 0.9% | 21.3% | 9.9%
O=C(NN=C(Cc1ccccc1)Cc1ccccc1)C1CC1 | 27.3 | 20.9* | 7.1% | 0.8% | -15.8% | x
CCOc1ccc(S(=O)(=O)N2CCCCC2)cc1NC(=O)CN1C(=O)NC(CC)(c2ccccc2)C1=O (stereo unspecified) | -7.9 | -0.6 | 11.7µM* | x | 4.65µM* | -8.8%
Cc1cccc(C)c1OCC(=O)Nc1ccc2c(c1)C(=O)NC2=O | -7.9 | -3.2 | 42.8% | x | 20.4% | 6.8%
C/C(=N\NC(=O)c1cc(C)nc2ccccc12)c1ccncc1 | -20.1 | -2.1 | -12.0% | x | 5.1% | 7.5%
O=C(O)c1ccc2c(c1)C(=O)N([C@H](Cc1ccc(O)c(O)c1)C(=O)O)C2=O | -4.4 | -5.6 | -5.3% | -15.3% | -1.3% | x
CCOc1ccc2nc(NC(=O)CS(=O)(=O)c3ccc(C)cc3)sc2c1 | 20.2 | 24.8 | 11.7% | 0.2% | x | 5.2%
CCCn1c(N)c(N(CCOC)C(=O)CSc2ccccc2)c(=O)[nH]c1=O | x | x | -5.4% | x | 4.1% | x
C=CCN1C(=O)c2ccc(C(=O)N(CC(C)C)c3c(N)n(CCCC)c(=O)[nH]c3=O)cc2C1=O | x | x | 7.8% | x | u | x
Cc1ccc(N2C(=O)NC(=O)/C(=C\c3ccsc3)C2=O)cc1C | 5.7 | -1.5 | 7.38µM* | -5.3% | 5.2% | 22.0%
COc1ccc(/C=N/NC(=O)c2cccc(NC(=O)c3ccccc3)c2)c(C(=O)O)c1OC | 28.5 | 32.3* | -8.3% | 1.6% | 13.6% | 19.1%
Cc1ccc(CC(=O)N2CCOCC2)cc1 | 34.4 | 10.3 | -6.8% | 3.3% | 1.9% | 5.6%
O=C(O)c1cc2nccc(-c3ccco3)n2n1 | -6.7 | -4.0 | 27.5% | -8.0% | 5.6% | -2.0%
COc1ccc(CC2(C)OC(c3ccc([N+](=O)[O-])cc3)=NN2C(C)=O)cc1 (stereo unspecified) | -9.4 | 0.8 | 9.28µM* | 0.8% | 9.28µM* | -33.1%
CCOC(=O)[C@@H]1[C@H]2COc3ccccc3[C@H]2N2C(=O)N(c3ccccc3)C(=O)[C@]12C | 7.3 | -3.6 | u | -9.4% | u | 14.0%
CCc1nnc(NC(=O)c2ccc3ncsc3c2)s1 | 47.0* | 18.3* | 37.7% | 0.7% | 11.7% | 5.1%
CCCC12CN3CCN(CC(C3)/C1=N\NC(=O)c1ccccc1N)C2 | 37.9* | 24.9* | 9.7% | 4.5% | 23.3% | 3.2%
Nc1cccc(Cl)c1N1CCOCC1 | -12.9 | -1.9 | 27.2% | 0.2% | 21.2% | -4.2%
CCOC(=O)CS(=O)(=O)c1ccccc1 | -3.1 | -2.9 | 1.9% | 6.9% | 2.94µM* | -2.1%
SMILES | Shiga inhibitor | Cycloheximide cs | Pf growth 96h | FBPA Giardia inh | Pf growth 48h | NS1 function inh
COc1cc(C=O)ccc1OS(=O)(=O)c1ccccc1[N+](=O)[O-] | 22.1 | 22.3* | -27.6% | -20.9% | 12.0% | -30.5%
COc1ccc(-c2csc(C3=C(O)CN(Cc4ccc(Cl)cc4)C3=N)n2)cc1OC | -19.0 | -5.3 | x | 2.8% | u | -0.9%
N#CCC(=O)Nc1ccc(C(=O)OCC(=O)NCCCc2ccccc2)cc1 | 4.1 | -1.4 | 1.17µM* | 4.3% | -78.8% | -2.2%
Cn1c(CC(=O)Nc2ccc(Cl)cc2)nnc1SCC(=O)N1CCOCC1 | -7.5 | -0.8 | u | x | 7.4% | -12.6%
CCCCOC(=O)c1ccc(NC(=O)c2nn(C)cc2Br)cc1 | 79.4* | 29.9* | u | -4.5% | u | 3.7%
CC(C(=O)N(C)C1CCCCC1)N1CCC(C(N)=O)CC1 (stereo unspecified) | 3.6 | -3.9 | -2.5% | -0.5% | 9.9% | 4.9%
O=S(=O)(Cc1ccccc1)Oc1ccccc1 | 20.4 | 2.0 | -14.2% | -18.2% | 29.0% | 2.9%
Cc1ccc(NNC(=O)c2ccc(Cl)cc2)nn1 | -13.2 | 0.7 | 33.9% | u | -4.4% | -1.9%
CC(NS(=O)(=O)CCNC(=O)c1ccccc1)c1ccccc1 (stereo unspecified) | x | x | 31.9% | x | 5.7% | x
COC(=O)c1cc(OC)c(OC)cc1NCC(=O)Nc1ccc(C)cc1 | 12.9 | 0.5 | 9.4% | 2.0% | -9.9% | -21.4%
O=[N+]([O-])c1cccc(-c2cn3ccccc3n2)c1 | 30.3 | -3.1 | 17.8% | 1.5% | -13.3% | -0.1%
c1cc(-c2nnc(-c3ccncc3)o2)ccn1 | 14.1 | -0.5 | 137.2% | 5.8% | x | -2.8%
Nc1ccc(C(=O)C[C@H](N)C(=O)O)cc1O | x | x | x | x | x | -1.0%
COc1ccccc1NC(=S)NNC(=O)c1ccc(O)cc1 | 27.0 | 24.1* | 0.37µM* | 9.1% | x | 1.1%
O=[N+]([O-])c1cccc(N2Cc3ccccc3C2)c1 | 38.8 | 12.8 | 61.4% | -8.6% | 46.7% | 1.7%
CCCCc1nc2c(c3c1C[C@H](C)OC3)CN(S(=O)(=O)c1ccc(C#N)cc1)CC2 | x | x | x | 4.9%[12.9 µM] | x | x
CCN1CCC(CNCc2cn(-c3ccc(OC)cc3)nc2-c2ccccc2Cl)C1 (stereo unspecified) | 1.1 | 0.8 | u | 0.6% | 2.08µM* | 1.8%
O=C(N/N=C1/CN2CCC1CC2)c1cccc(O)c1 | 70.1* | 36.4* | 0.0% | -8.2% | x | 7.4%
CCCc1cc(C(=O)Nc2ccc(OC)cc2[N+](=O)[O-])cs1 | 59.8 | 27.8* | u | 0.2% | 35.8% | -2.5%
COc1ccc(C(=O)N2CCC(C(=O)Nc3ccc4c(c3)OCCO4)CC2)cc1 | 42.9 | 48.4* | 35.2% | -4.6% | x | -5.5%
CC(=C/C(=O)O)/C=C/c1ccc([N+](=O)[O-])cc1 | -8.6 | 3.0 | 40.0% | -1.4% | -5.9% | -24.9%
CCOC(=O)c1csc(NC(=O)C2=COCCO2)n1 | 63.3* | 40.5* | 157.1% | x | 153.0% | 4.0%
COc1cccc(-c2nn(-c3ccc(C)cc3)cc2C(=O)NCC2CCCO2)c1 (stereo unspecified) | x | x | -23.2% | x | u | x
